# Assay results: PubChem BioAssay (EPA / NIEHS)
# Results filed as inconclusive are left out. Activity calls are given as the source filed them. Rule for the calls, unless noted: active = hit-call score of the fitted dose curve at least 0.9, where 1 is the maximum; inactive = score below 0.9.
# Legend:
# [1] = target: Ratio of Nucleoli Translocation and Cytoplasm, AR (gene 367) (UniProt P10275); experiment: UPITT_HCI_U2OS_AR_TIF2_Nucleoli_Cytoplasm_Ratio_Antagonist: University of Pittsburgh U2OS Androgen Receptor-Transcriptional Intermediary Factor 2 (AR-TIF2) Antagonism High Content Imaging Assay for Ratio of Nucleoli Translocation and Cytoplasm (AID 2283999; active = hit-call score of the fitted dose curve at least 0.9, where 1 is the maximum;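 note: antagonists lower the DHT-driven ratio of nucleolar to cytoplasmic red signal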)
# Chain of Ratio of Nucleoli Translocation and Cytoplasm, AR (gene 367) (P10275 whole entry, looked up): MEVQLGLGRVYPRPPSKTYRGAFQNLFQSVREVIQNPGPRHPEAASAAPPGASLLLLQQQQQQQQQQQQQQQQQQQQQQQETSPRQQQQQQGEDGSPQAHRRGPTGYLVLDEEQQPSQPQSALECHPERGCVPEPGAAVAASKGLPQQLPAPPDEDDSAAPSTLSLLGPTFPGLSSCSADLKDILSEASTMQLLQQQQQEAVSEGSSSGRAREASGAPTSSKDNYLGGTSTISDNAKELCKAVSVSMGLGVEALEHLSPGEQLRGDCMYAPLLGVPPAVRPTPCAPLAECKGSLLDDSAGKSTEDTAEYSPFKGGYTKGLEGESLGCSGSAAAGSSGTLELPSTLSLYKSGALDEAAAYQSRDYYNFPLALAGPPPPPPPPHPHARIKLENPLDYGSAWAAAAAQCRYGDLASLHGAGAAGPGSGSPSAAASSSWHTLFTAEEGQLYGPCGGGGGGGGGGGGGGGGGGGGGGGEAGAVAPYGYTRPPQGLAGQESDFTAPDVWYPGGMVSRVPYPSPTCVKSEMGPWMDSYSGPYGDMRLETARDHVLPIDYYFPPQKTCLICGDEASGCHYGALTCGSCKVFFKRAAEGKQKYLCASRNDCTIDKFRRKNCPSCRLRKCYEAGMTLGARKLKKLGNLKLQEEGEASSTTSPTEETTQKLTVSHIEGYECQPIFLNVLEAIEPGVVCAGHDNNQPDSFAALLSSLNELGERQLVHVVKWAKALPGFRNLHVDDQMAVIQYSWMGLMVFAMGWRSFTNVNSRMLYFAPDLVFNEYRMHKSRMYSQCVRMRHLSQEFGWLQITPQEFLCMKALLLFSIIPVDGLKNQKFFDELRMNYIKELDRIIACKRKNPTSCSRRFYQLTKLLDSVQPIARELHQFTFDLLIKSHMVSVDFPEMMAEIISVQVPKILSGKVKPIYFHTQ
# Method in brief: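 This antagonist-mode endpoint tracks AR-RFP localisation, the nucleolus-to-cytoplasm intensity ratio, in TIF2-GFP-coexpressing U2OS cells. DMSO stays at or below 0.5%; testing spans 20 uM single-dose and 0.195–50 uM series, with DHT setting the activity baseline.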
# [2] = CCTE_Harrill_HTTr_Viability_MCF7: CCTE's 6-hour Cell Viability Assessment for the High-Throughput Transcriptomics (HTTr) Platform, in MCF-7 cells cultured in DMEM + 10% fetal bovine serum, Harrill Lab (AID 2284010)
# Method in brief: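 Eight-point concentration series, six-hour exposure. Propidium iodide exclusion imaged to assess membrane integrity as a cytotoxicity readout; bidirectional fitting was done with DMSO as negative control and activity baseline.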
# [3] = CCTE_Harrill_HTTr_Apoptosis_MCF7: CCTE's 6-hour Apoptosis Assessment for the High-Throughput Transcriptomics (HTTr) Platform, in MCF-7 cells cultured in DMEM + 10% fetal bovine serum, Harrill Lab (AID 2284011)
# Method in brief: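 High-content imaging of CellEvent Caspase 3/7 Green signal follows a six-hour exposure, with eight concentrations per chemical. MCF-7 cells grown in DMEM plus 10% fetal bovine serum; activity fitted in both directions against DMSO.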
# [4] = CCTE_Harrill_HTTr_CellCount_MCF7: CCTE's Cell Proliferation Assessment for the High-Throughput Transcriptomics (HTTr) Platform, Harrill Lab (AID 2284012; active = hit-call score of the fitted dose curve at least 0.9, where 1 is the maximum;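 note: count of Hoechst-stained nuclei per well by high-content imaging in MCF-7 cells; cells exposed to compound for six hours; intended direction is loss of nuclei count meaning fewer cells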)
# Method in brief: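 For this full-screen endpoint, MCF-7 cultures received eight compound dilutions for six hours. Well nuclei counts from Hoechst imaging were analyzed relative to DMSO.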
# [5] = target: Ratio of Nucleoli Translocation and Cytoplasm, AR (gene 367) (UniProt P10275); experiment: UPITT_HCI_U2OS_AR_TIF2_Nucleoli_Cytoplasm_Ratio_Agonist: University of Pittsburgh U2OS Androgen Receptor-Transcriptional Intermediary Factor 2 (AR-TIF2) Agonism High Content Imaging Assay for Ratio of Nucleoli Translocation and Cytoplasm (AID 2284000; active = hit-call score of the fitted dose curve at least 0.9, where 1 is the maximum;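 note: hits raise the red nucleolar to cytoplasm ratio above vehicle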)
# Method in brief: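 Compounds tested at 20 uM final in primary screen (0.2% DMSO) and 0.195-50 uM final in dose-response (0.5% DMSO). Imaging of human U2OS cells bearing RFP-AR and GFP-TIF2; endpoint is nucleoli/cytoplasm red signal ratio, positive direction relative to DMSO.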
# [6] = CCTE_Shafer_MEA_acute_spike_number: CCTE's Neural Acute Assay for Total Number of Spikes, Shafer Lab (AID 2284008);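 for AC50: curve fitted for decrease in spike count so AC50 reflects inhibitors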
# Method in brief: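 Total spike count from 40 min recordings before and during compound exposure (0.03-40 uM), given as per-well percent change. Cortical cultures from rat, DIV 13 or 15, 37 C; adaptive detection threshold 8x rms noise.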
# [7] = CCTE_Shafer_MEA_acute_firing_rate_mean: CCTE's Neural Acute Assay for Mean Firing Rate, Shafer Lab (AID 2284009);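 note: analyzed for loss of signal so actives lower firing rate relative to DMSO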
# Method in brief: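 Primary rat cortical neurons on 16-electrode MEA wells were exposed on DIV 13 or 15 to compound (0.03-40 uM). Spike counts per recording time, averaged over electrodes, were compared between 40-min baseline and 40-min post-exposure recordings as percent change.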
# [8] = CCTE_Shafer_MEA_acute_burst_number: CCTE's Neural Acute Assay for Single-Electrode Bursts, Shafer Lab (AID 2284013)
# Method in brief: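 Primary rat cortical neurons on 16-electrode MEA wells, DIV 13 or 15, exposed to compound (0.03-40 uM; ≥3 wells); 40-min recordings at 37 C before and after treatment. Burst count expressed as percent change from baseline, DMSO as negative control.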
# [9] = CCTE_Shafer_MEA_acute_burst_duration_mean: CCTE's Neural Acute Assay for Mean Burst Duration, Shafer Lab (AID 2284014);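 note: hits are decreases in mean burst duration relative to DMSO controls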
# Method in brief: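 Mean burst duration was compared between a 40 min baseline and a 40 min recording in the presence of compound (0.03-40 uM, 37 C), giving percent change per well. Cultures were rat cortical neurons at DIV 13 or 15; wells needed ≥10 active electrodes.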
# [10] = CCTE_Shafer_MEA_acute_per_burst_spike_number_mean: CCTE's Neural Acute Assay for Average Number of Spikes Per Burst, Shafer Lab (AID 2284015);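 note: hits are decreases in mean spikes per burst versus baseline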
# Method in brief: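 Rat primary cortical neurons on 48-well MEAs (DIV 13 or 15) were treated with 0.03-40 uM compound at 37 C. Mean spikes per burst over 40 min were recorded before and after exposure and expressed as percent change from baseline, relative to DMSO.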
structure (smiles),measurement,setting,value
CC1CCC(C(C)C)C(O)C1 (stereo not drawn),outcome,[1],inactive
same,outcome,[2],inactive
same,outcome,[3],inactive
same,outcome,[4],inactive
CC(=O)O[C@H]1C[C@@H]2CC[C@@]1(C)C2(C)C,outcome,[1],inactive
Cc1ccc(S(N)(=O)=O)cc1,outcome,[2],inactive
same,outcome,[3],inactive
COc1ccc(COC(C)=O)cc1,outcome,[2],inactive
same,outcome,[3],inactive
CCc1ccc(O)cc1,outcome,[2],inactive
same,outcome,[3],inactive
CC(C=O)Cc1ccc(C(C)(C)C)cc1 (stereo not drawn),outcome,[1],inactive
same,outcome,[5],inactive
same,outcome,[3],inactive
CCCCCCC(CO)CCCC (stereo not drawn),AC50,[6],5.36 µM (active)
same,AC50,[7],5.36 µM (active)
same,outcome,[8],inactive
same,outcome,[9],inactive
same,outcome,[10],inactive
CC(C)(C)CC(C)(C)c1ccc(OCCOCC[N+](C)(C)Cc2ccccc2)cc1,outcome,[2],inactive
same,outcome,[3],inactive
COCCc1ccc(OCC(O)CNC(C)C)cc1 (stereo not drawn),outcome,[6],inactive
same,outcome,[7],inactive
same,outcome,[3],inactive
same,outcome,[4],inactive
same,outcome,[8],inactive
same,outcome,[9],inactive
same,outcome,[10],inactive
CCOC(=O)C(C#N)=C(c1ccccc1)c1ccccc1,outcome,[6],inactive
same,outcome,[7],inactive
same,outcome,[8],inactive
same,outcome,[9],inactive
same,outcome,[10],inactive
CCCCCCCCSCCO,outcome,[5],inactive
OCc1cccc(Oc2ccccc2)c1,outcome,[1],inactive
same,outcome,[5],inactive
same,outcome,[2],inactive
same,outcome,[3],inactive
Nc1ccc(N)c2c1C(=O)c1ccccc1C2=O,outcome,[1],inactive
same,outcome,[5],inactive
Oc1c(Cl)cc(Cl)c(Cl)c1Cc1c(O)c(Cl)cc(Cl)c1Cl,AC50,[6],0.266 µM (active)
same,AC50,[7],0.266 µM (active)
same,outcome,[2],inactive
same,outcome,[3],inactive
same,outcome,[8],inactive
same,outcome,[9],inactive
same,AC50,[10],0.155 µM (active)
CC1(C)CCC[C@]2(C)[C@H]3CCO[C@]3(C)CC[C@@H]12,outcome,[6],inactive
same,outcome,[7],inactive
same,outcome,[8],inactive
same,outcome,[9],inactive
same,outcome,[10],inactive
CC(=O)C1(C)CC2=C(CCCC2(C)C)CC1C (stereo not drawn),outcome,[1],inactive
same,outcome,[5],inactive
same,outcome,[2],inactive
same,outcome,[3],inactive
same,outcome,[4],inactive
O=CN1CCOCC1,outcome,[6],inactive
same,outcome,[7],inactive
same,outcome,[8],inactive
same,outcome,[9],inactive
same,outcome,[10],inactive
C=C(C)[C@@H]1CC=C(C)C(=O)C1,outcome,[2],inactive
same,outcome,[3],inactive
CCCCC1CCC(O)CC1 (stereo not drawn),outcome,[1],inactive
same,outcome,[5],inactive
CCCCCCCCC=CCCCCCCCC1=NCCN1CCO,outcome,[1],inactive
same,AC50,[5],13.7 µM (active)
CCc1cc(Cc2cc(CC)cc(C(C)(C)C)c2O)c(O)c(C(C)(C)C)c1,AC50,[1],50 µM (active)
same,AC50,[5],91.2 µM (active)
same,outcome,[3],inactive
CN(c1nccc(=O)[nH]1)C1CCN(c2nc3ccccc3n2Cc2ccc(F)cc2)CC1,outcome,[2],inactive
same,outcome,[3],inactive
Cc1ccc(S(=O)(=O)Oc2ccc(N=Nc3ccc(-c4ccc(N=Nc5c(O)ccc6cc(S(=O)(=O)O)cc(S(=O)(=O)O)c56)c(C)c4)cc3C)cc2)cc1,outcome,[1],inactive
same,outcome,[5],inactive
CN(C)C(=S)SC(=S)N(C)C,outcome,[6],inactive
same,outcome,[7],inactive
same,outcome,[8],inactive
same,outcome,[9],inactive
same,outcome,[10],inactive
BrCc1cccc(Oc2ccccc2)c1,outcome,[1],inactive
same,outcome,[5],inactive
CC(C)CCCCCCc1ccc(OCCOCCO)cc1,outcome,[1],inactive
CC(CN=Cc1ccccc1O)N=Cc1ccccc1O (stereo not drawn),outcome,[6],inactive
same,outcome,[7],inactive
same,outcome,[3],inactive
same,outcome,[8],inactive
same,outcome,[9],inactive
same,AC50,[10],15 µM (active)
C[C@H]1O[C@@H](O[C@H]2[C@@H](O)C[C@H](O[C@H]3[C@@H](O)C[C@H](O[C@H]4CC[C@@]5(C)[C@H](CC[C@@H]6[C@@H]5C[C@@H](O)[C@]5(C)[C@@H](C7=CC(=O)OC7)CC[C@]65O)C4)O[C@@H]3C)O[C@@H]2C)C[C@H](O)[C@@H]1O,outcome,[1],inactive
same,outcome,[3],inactive
CCOC(=O)[C@@H](C)Oc1ccc(Oc2nc3ccc(Cl)cc3o2)cc1,outcome,[1],inactive
same,outcome,[5],inactive
same,outcome,[3],inactive
same,outcome,[4],inactive
CC(C)(CO)[C@@H](O)C(=O)NCCC(=O)O,outcome,[2],inactive
same,outcome,[3],inactive
O=C(Nc1ccc2c(O)c(N=Nc3ccc(N=Nc4ccc(S(=O)(=O)O)cc4)cc3)c(S(=O)(=O)O)cc2c1)c1ccccc1,outcome,[6],inactive
same,outcome,[7],inactive
same,outcome,[8],inactive
same,outcome,[9],inactive
same,outcome,[10],inactive
CCCCCCCCCCCCCC(=O)OCC(O)CO (stereo not drawn),outcome,[5],inactive
